# Reference: PubChem BioAssay (NCATS)
# Inconclusive results are not listed. Unmarked numbers belong to inactive results. Active and inactive are the calls of the source. Calls follow the shape of the dose curve; as a rule, active = well fitted cell-killing curve with a large enough effect; inconclusive = small, poorly fitted or top-dose-only effect; inactive = flat fitted curve, though single readings scatter.
# Assay: Cellular viability qHTS for adrenocortical cancer (ACC) cell line NCI-H295R (AID 1963990); also: nearly all actives have a fitted effect of over 60% in size
# Conditions: CellTiter-Glo ATP luminescence, 48 h; series mostly up to 46.1 µM; activity change, negative = viability loss: at the top concentration
# Source text: PI: Naris Nilubol, MD Surgical Oncology Program, National Cancer Institute (NCI) National Institute of Health (NIH), Bethesda, Maryland Adrenocortical cancer (ACC) is a rare malignancy with poor survival outcomes and few treatment options. Currently, mitotane is the only FDA-approved therapy for ACC. Although adjuvant radiation therapy is rarely utilized, it has the potential to improve survival in select cases. Through a quantitative high-throughput drug screen (qHTS), we identified auranofin (AF), a thioredoxin reductase (TXNRD) inhibitor, as a promising candidate drug. This study aims to evaluate whether AF can enhance the efficacy of radiation therapy in the treatment of ACC. Two human ACC cell lines, SW-13 and NCI-H295R, were screened using the National Center for Advancing Translational Sciences (NCATS) Pharmaceutical Collection (NPC) and the Mechanism Interrogation PlatE (MIPE) library (~4,991 compounds). CellTiter-Glo (Cat # G7570, Promega, Madison, WI) was utilized to measure cell viability. Described herein are the results of the corresponding viability assay.
# PROTOCOL TABLE (as described by Inglese J, Shamu CE and Guy RK. 2007) SEQUENCE No. (e.g., 1, 2, 3, etc.); […] (e.g., Cells, Incubation, Reagent, etc.); VALUE; DESCRIPTION. 1; Cells; 5 uL; white, solid-bottom, 1536-well tissue-culture treated plates. 2; Time; overnight culture at 37C with 5% CO2. 3; Compounds and control; 23 nL; Kalypsis pin tool (Wako USA) equipped with a 1536-well pin head to transfer to the assay plates. 4; Time; 48 hours; 37C with 5% CO2. 5; Reagent; 4 uL; CellTiter-Glo luminescent substrate mix. 6; Time; 20 min at room temperature. 7; Detection; Luminescence; ViewLux plate reader NOTES (numbers refer to Sequence numbers above) 1. NCI-H295R cells were harvested from a T175 flask and resuspended in ITS-supplemented DMEM serum-free medium at a concentration of 300 000 cells/mL. Then 5 uL of resuspended cells were dispensed into each well of white, solid-bottom, 1536-well tissue-culture-treated plates using a multidrop combi dispenser. The plates were covered with stainless steel gasket lids. 2-3. The plates were cultured overnight at 37C with 5% CO2. Twenty-three nL of compounds (eight selected concentrations from the NPC / MIPE) or positive control (10 mM stock of bortezomib) in DMSO was transferred to each well of the assay plate using a pin tool (Kalypsys, San Diego, CA, USA). The final concentration of the compounds in the 5 uL assay volume ranged from 0.5 nM to 46 uM. 4-6. After 48 hours of incubation at 37C and 5% CO2, 4 uL of CellTilter-Glo luminescent substrate mix (Promega, Madison, WI, USA) was added to each well. Then the plates were incubated for 20 minutes at room temperature. 7. After incubation, luminescence was measured using a ViewLux plate reader (PerkinElmer, Waltham, MA, USA) with a clear filter was used to measure the number of metabolically competent cells. To determine compound activity in the qHTS assay, the titration-response data for each sample was plotted and modeled by a four-parameter logistic fit yielding IC50 and efficacy (maximal response) values. Raw plate reads for each titration point were normalized relative to positive control ([…], 100% inhibition) and DMSO-only wells (basal, 0%). REFERENCES: Inglese J, Shamu CE and Guy RK, Reporting data from high throughput screening of small molecule libraries, Nature Chemical Biology, 2007, 3(8): 438-441. doi.org/10.1038/nchembio0807-438.
Compound,"activity change, negative = viability loss",Potency
O=C(Nc1nccs1)C(c1cc(F)ccc1O)N1Cc2ccccc2C1=O (stereo not given),1.21%,–
CN(C)C(=O)Oc1cccc([N+](C)(C)C)c1,-10.3%,–
NCCCC(N)(C(=O)O)C(F)F (stereo not given),–,inactive
COCCNCc1ccc(-c2cc3nccc(Oc4ccc(NC(=O)C5(C(=O)Nc6ccc(F)cc6)CC5)cc4F)c3s2)nc1,–,3.16 µM (active)
CN(C)Cc1ccc(S(=O)(=O)n2ccc(/C=C/C(=O)NO)c2)cc1,–,3.16 µM (active)
CC(=O)OCCN1C(=O)c2c(C)nc3ccc(S(=O)(=O)N4CCOCC4)cc3c2C1=O,-12.9%,–
CC(C)(C)Sc1c(CC(C)(C)C(=O)O)n(Cc2ccc(Cl)cc2)c2ccc(OCc3ccc4ccccc4n3)cc12,-23.3%,–
COC(=O)Nc1nc2ccc(C(=O)C3CC3)cc2[nH]1,–,0.461 µM (active)
Cc1sc2c(c1C)C(c1ccc(Cl)cc1)=N[C@@H](CC(=O)Nc1ccc(OCCOCCOCCOCCNc3cccc4c3C(=O)N(C3CCC(=O)NC3=O)C4=O)cc1)c1nnc(C)n1-2 (stereo not given in full),–,3.98 µM (active)
NS(=O)(=O)c1ccc(NC(=S)N2CCN(C/C=C/c3ccccc3)CC2)cc1,-27.8%,–
Cc1cccc(-c2nn(C(=S)Nc3ccccc3)cc2-c2ccnc3ccccc23)n1,-17.4%,–
Oc1c(Cl)cc(Cl)cc1Sc1cc(Cl)cc(Cl)c1O,–,20.6 µM (active)
CC(C)c1cnn2c(NCc3ccccc3)cc(NCCCCCCN)nc12,–,25.1 µM (active)
NCCCC[C@H](N[C@@H](CCc1ccccc1)C(=O)O)C(=O)N1CCC[C@H]1C(=O)O,-25.3%,–
CCn1c(-c2nonc2N)nc2c(C#CC(C)(C)O)ncc(OC[C@H]3CCCNC3)c21,–,17.8 µM (active)
NCCS(=O)(=O)O,-23.8%,–
CC(C)(C)NC(=O)[C@@H]1CN(Cc2cccnc2)CCN1C[C@@H](O)C[C@@H](Cc1ccccc1)C(=O)N[C@H]1c2ccccc2C[C@H]1O,-24.1%,–
C[N+](C)(C)CCCCCC[N+](C)(C)C,5.97%,–
C[C@H]1[C@H](O)O[C@@H]2O[C@@]3(C)CC[C@H]4[C@H](C)CC[C@@H]1[C@@]24OO3,–,3.55 µM (active)
Cc1ccc(NS(=O)(=O)c2cccc(C#N)c2)c2[nH]cc(C#N)c12,–,0.112 µM (active)

Compound,"activity change, negative = viability loss",Potency
CCCCC(=O)OCC(=O)[C@]1(O)Cc2c(O)c3c(c(O)c2[C@@H](O[C@H]2C[C@H](NC(=O)C(F)(F)F)[C@H](O)[C@H](C)O2)C1)C(=O)c1c(OC)cccc1C3=O,–,3.55 µM (active)
CN1CCN(c2cc3c(nn2)Oc2ccccc2N3C)CC1,-23.9% [at 20 µM],–
C[C@]12CC[C@@H]3c4ccc(O)cc4CC[C@H]3[C@@H]1CCC2=O,-20%,–
CC1(C)S[C@@H]2[C@H](NC(=O)[C@H](N)c3ccccc3)C(=O)N2[C@H]1C(=O)O,-1.91%,–
CNc1ncc2cc(-c3cc(NC(=O)NCCC(C)(C)C)c(F)cc3C)c(C)nc2n1,–,17.8 µM (active)
CCCCN(CCN(CCCC)C(=O)N1CCOCC1)C(=O)N1CCOCC1,-22.2%,–
COc1cc(CCc2cc(NC(=O)c3ccc(N4C[C@@H](C)N[C@@H](C)C4)cc3)n[nH]2)cc(OC)c1,–,17.8 µM (active)
CC1(C)[C@@H]2CC[C@@]1(C)C(=O)C2,5.01%,–
O=C1Nc2ccc(Cl)cc2[C@@](C#CC2CC2)(C(F)(F)F)O1,–,22.4 µM (active)
COc1ccc2c(c1)CC[C@@H](CN(C)CC(=O)O)[C@H]2c1ccccc1,4.85% [at 92.7 µM],–
CC1(C)CC[C@]2(C(=O)O)CC[C@]3(C)C(=CC[C@@H]4[C@@]5(C)C[C@@H](O)[C@H](O)C(C)(C)[C@@H]5CC[C@]43C)[C@@H]2C1,-24.1%,–
CC(=O)OCC(=O)[C@@]1(O)CC[C@H]2[C@@H]3CCC4=CC(=O)CC[C@]4(C)[C@H]3C(=O)C[C@@]21C,–,inactive
COc1ccc(-c2oc3c(CC=C(C)C)c(O)cc(O)c3c(=O)c2O)cc1,-28.5%,–
CCCCC[C@H](O)/C=C/[C@H]1[C@H](O)CC(=O)[C@@H]1CCCCCCC(=O)O,3.4%,–
CCCCNc1ccc(C(=O)OCCN(C)C)cc1,-2.85%,–
CCC(Cc1c(I)cc(I)c(N)c1I)C(=O)O (stereo not given),-1.32%,–
CCn1cc(C(=O)O)c(=O)c2cc3c(cc21)OCO3,-4.39% [at 20 µM],–
Clc1ccc(C(Cn2ccnc2)OCc2c(Cl)cccc2Cl)c(Cl)c1 (stereo not given),–,25.1 µM (active)
CC1=C2C[C@H]3[C@@H](CC[C@@H]4C[C@H](NS(C)(=O)=O)CC[C@@]43C)[C@@H]2CC[C@@]2(C1)O[C@@H]1C[C@H](C)CN[C@H]1[C@H]2C,–,17.8 µM (active)
Nc1ncnc2c1C(=O)N(c1ccc(C3CCC(CC(=O)O)CC3)cc1)CCO2 (stereo not given),0.308%,–
